Compounds with a hit are over-represented: about 4.7% of the library has one in this group of screens.
D1 antagonist: human D1 dopamine receptor antagonism | HEK293 TREx D1 cells, calcium flux, dopamine EC80; stronger effect = lower value | activity change, negative = inhibition, % at 10 µM | 3.2% of 360,000 active | AID 504652; in the data active means activity change below about -30%
Target sequence (P21728 whole entry, looked up): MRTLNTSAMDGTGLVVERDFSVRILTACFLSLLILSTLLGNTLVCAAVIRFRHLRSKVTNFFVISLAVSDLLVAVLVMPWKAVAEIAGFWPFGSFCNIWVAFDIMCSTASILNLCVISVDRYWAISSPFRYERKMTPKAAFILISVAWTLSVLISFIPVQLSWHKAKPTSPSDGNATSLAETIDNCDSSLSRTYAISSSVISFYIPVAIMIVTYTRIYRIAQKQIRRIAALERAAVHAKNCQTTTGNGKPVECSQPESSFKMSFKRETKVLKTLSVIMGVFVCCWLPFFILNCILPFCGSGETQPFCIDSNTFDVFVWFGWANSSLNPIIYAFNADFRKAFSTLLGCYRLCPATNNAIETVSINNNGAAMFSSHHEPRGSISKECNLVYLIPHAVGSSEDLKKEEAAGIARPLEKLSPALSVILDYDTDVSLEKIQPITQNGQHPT
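HEK293 T-REx cells expressing inducible, force-coupled D1 receptor; no-wash Ca dye, 30–90 min RT. Cmpd → 180 s read at 1 Hz → EC80 DA → 180 s read.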
D1 PAM: enhances dopamine response at the human D1 receptor. P21728. HEK293 TREx D1 cells, calcium flux, dopamine EC20 potentiation. potentiation, % at 10 µM. 0.036% of 360,000 active. AID 504651; in the data active means potentiation above about 30%
TRHR ag: TRH receptor (human) agonism | P34981 | AID 493084 | TRHR cells, calcium flux fluo-8, FDSS agonist mode | activation, % at 2 µM | 0.18% of 360,000 active
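Agonist-mode FDSS calcium read (Ex 480/Em 530, 1 s cycles) in 1536-well TRHR cells with fluo-8 dye, after 10-cycle baseline and 23 nL compound addition; TRH at EC20 (10 nM final) added afterwards for the enhancer phase.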
D1 agonist: agonists of human D1 dopamine receptor. 1% of 360,000 active. P21728. activation, % at 2 µM. AID 504660. HEK293 T-REx D1 cells, calcium flux, agonist mode
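Inducible HEK293 T-REx D1 cells, force-coupled to calcium signalling, were plated at 4000 cells/well with tetracycline and held overnight at 30 C. After no-wash calcium dye loading, compound-evoked calcium rise over 180 s flagged agonists.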
TRHR enhancer: allosterically enhances the human TRH receptor; TRHR cells, fluo-8 calcium fluorescence, EC20 TRH enhancement; enhancement, % at 2 µM; 0.66% of 360,000 active; AID 493056; in the data active means enhancement above about 30%
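Enhancer read-out: after compound pinning and an initial kinetic agonist-mode read, an EC20 of TRH (10 nM final) was injected and fluo-8 calcium signal (Ex 480/Em 530) followed at 1 s/cycle for 100 cycles in TRHR-expressing cells.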
A number is an active result; i = inactive; nt = not tested or not shown; ! = repeats disagree. Unless noted, no stated cut-off is given here; in the data, active means activation above about 30%; inactive means the rest.

SMILES	D1 antagonist	D1 PAM	TRHR ag	D1 agonist	TRHR enhancer
Cn1c(=O)oc2cc(S(=O)(=O)N3CCCC(C(=O)N4CCc5ccccc5C4)C3)ccc21 (stereo not drawn)	-38	nt	i	i	i
CCn1c(CC(=O)Nc2ccccc2)nnc1SCc1nc2ccccc2c(=O)[nH]1	i	i	i	i	i
COc1ccc(Nc2nc(-c3sc(C)nc3C)cs2)c(OC)c1	-43	i	i	i	i
CC(C)C(=O)NC(=S)Nc1ccc(S(=O)(=O)N(C)Cc2ccccc2)cc1	-34.6	i	i	i	i
COc1cccc(CNC(=O)c2cc(C)nc3c2c(C)nn3-c2cccc(F)c2)c1	i	i	i	32.6	i
O=C(COC(=O)CSc1ccc(F)cc1)NCCCc1ccccc1	i	i	i	i	i
Cc1nc2ccc([N+](=O)[O-])cc2c(=O)n1Cc1cccc(F)c1	i	i	i	i	i
Fc1ccccc1COc1ccc(Br)cc1CNCC1CCCO1 (stereo not drawn)	-50	i	i	i	i
COC(=O)C1CCN(CC(=O)Nc2ccccc2Sc2ccccc2)CC1	i	i	i	i	35
c1cc2c3c(cccc3c1)NC1(CCCCCC1)N2	i	i	i	i	i
Cc1cc(NC(=O)CSc2nnc(NC(=O)C3CC(=O)N(c4ccccc4C)C3)s2)no1 (stereo not drawn)	i	i	i	i	i
CCOC(=O)c1cc2c(=O)n3ccccc3nc2n(Cc2ccco2)c1=NC(=O)c1cccc(F)c1	i	i	i	i	i
Cc1cccc(N2CCN(C(=O)Nc3ccc(F)cc3)CC2C)c1 (stereo not drawn)	i	i	i	33	i
CCOc1ccc(S(=O)(=O)N(C(=O)c2ccncc2)c2ccc3oc(C)c(C(=O)OC)c3c2)cc1	-46	i	i	i	i
COc1ccc2cc3c(N)c(C(=O)NCc4ccco4)sc3nc2c1	i	i	i	i	51
Cn1cc(C(=O)NCc2ccccc2Cl)c(=O)c2cc(S(=O)(=O)N3CCCCCC3)ccc21	i	i	i	i	i
CCn1cc2nc(SCC(=O)Nc3cc(OC)cc(OC)c3)n(Cc3ccc(Cl)cc3)c(=O)c2n1	i	i	i	i	i
COc1cc2c(cc1OC)C(CC(=O)O)N(C(=O)Nc1cc(OC)c(OC)c(OC)c1)CC2 (stereo not drawn)	i	i	i	i	i
O=C(NCc1ccc2c(c1)OCO2)Nc1cccc(Cl)c1	-41	i	i	i	i
CCC(Cn1nnc2ccccc2c1=O)NC(=O)Nc1ccc(C)c(C)c1 (stereo not drawn)	i	i	i	i	i
CCOC(=O)C(=O)Nc1nnc2n1CCS2	i	i	i	i	i
CC1=CC(=O)C(C(C)C)=C/C1=N/OS(=O)(=O)c1ccccc1	-31	i	i	i	i
CSCCC(/C(O)=C(\C#N)c1nc2ccccc2[nH]1)N1C(=O)c2ccccc2C1=O (stereo not drawn)	-31	i	i	i	i
O=C(Nc1cccc(C(=O)OCc2cc(=O)n3c4c(sc3n2)CCCC4)c1)c1cccc(F)c1	i	i	i	i	i
Cc1cc(NC(=O)C2CCN(S(=O)(=O)c3ccc4[nH]c(=O)oc4c3)CC2)ccc1Br	i	i	i	i	i
SMILES	D1 antagonist	D1 PAM	TRHR ag	D1 agonist	TRHR enhancer
CCOc1ccc(C(=O)NCCc2sc(-c3ccc(OC)c(OC)c3)nc2C)cc1	i	i	i	i	i
CCOc1ccccc1CNC(=O)CC(C)n1ccc(C)n1 (stereo not drawn)	i	i	i	i	i
CCCCn1c(C(C)NC(=O)c2ccccc2)nc2ccccc21 (stereo not drawn)	i	i	i	i	i
COC(=O)C1CCN(S(=O)(=O)c2cc3c4c(c2)C(C)C(=O)N4CCC3)CC1 (stereo not drawn)	i	i	i	i	i
CCOC(=O)/C=C1\NC(C)(C)Cc2cc(OC)c(OC)cc21	-41	i	i	i	i
CC(=O)c1ccc(NS(=O)(=O)c2c(C)cc(C)cc2C)cc1	i	i	i	i	i
Cc1c(C(=O)Nc2nc(-c3ccc(F)cc3)ns2)oc2ccc(Cl)cc12	i	i	i	i	i
COC(=O)CSc1n[nH]c(-c2cccnc2)n1	-34	i	i	i	i
CCCNC(=O)c1[nH]c(C)c(C(=O)OCC)c1C	-40	i	i	i	i
CC(C)(C)SCCNC(=O)/C=C/c1ccc([N+](=O)[O-])cc1	-36	i	i	i	i
COc1cccc(C(=O)Nc2ccc3[nH]ncc3c2)c1	-33.6	i	i	i	i
COc1ccc(-n2c(C)cc(/C=C3\SC(=S)N(Cc4ccco4)C3=O)c2C)cc1	i	i	i	i	i
CN(C)CCNc1ccc(Cl)cc1[N+](=O)[O-]	i	i	i	i	i
O=C(CCNC(=O)Cn1ccc2ccccc2c1=O)NCCCN1CCN(c2ccccc2F)CC1	-67.9	i	i	i	i
Nc1nonc1-n1nnc(C(=O)N/N=C/c2ccncc2)c1CSc1ccc(Cl)cc1	i	i	i	i	i
Cc1cccc(N2CCN(S(=O)(=O)c3ccc4c(c3)CCN4C(=O)CCC(=O)O)CC2)c1C	i	i	i	i	i
CC(C)(C)OC(=O)N1CCC(c2c(C(=O)NCc3cccs3)cnn2-c2cccc(F)c2)CC1	i	i	i	i	i
COc1ccc(NC(=O)CO/N=C2/CCCc3nonc32)c(OC)c1	-32	i	i	i	i
COc1ccc(OCCCCn2c(CO)nc3ccccc32)cc1	-53.5	i	i	i	i
COc1cccc(Cn2ncc3c4sc(Br)cc4n(C)c3c2=O)c1	i	i	i	i	i
CC(=O)Oc1cccc(-c2nc3ccccc3c(=O)o2)c1	i	i	i	i	i
COc1ccc(CCNC(=O)Cn2cc(S(=O)(=O)Cc3ccccc3F)c3ccccc32)cc1OC	i	i	i	i	i
Cc1ccc(-c2noc(-c3ccccc3OCC(=O)Nc3ccccc3[N+](=O)[O-])n2)cc1	i	i	i	i	i
Cc1ccc(-c2noc(CN(C(=O)c3ccc(C(C)(C)C)cc3)C(C)C)n2)cc1	i	i	i	i	i
Clc1ccc2nc(C3CCN(Cc4ccccc4)CC3)[nH]c2c1	i	i	i	i	i
N#C/C(=C/c1ccc(N2CCOCC2)o1)c1nc2ccccc2[nH]1	i	i	i	64.1	i
Cc1cc(OCC(O)CNC(C)c2ccccc2)ccc1C(C)C (stereo not drawn)	i	i	i	30	i
Cc1ccc(NC(=O)Cc2noc3ccccc23)nc1	-32.5	i	i	i	i
CC(C)(C)OC(=O)N1CCC(c2nnc(SCc3cccc(Cl)c3)o2)CC1	i	i	i	i	i

Screening results deposited in PubChem by National Center for Advancing Translational Sciences (NCATS).
